Reference: PubChem BioAssay AID1159580 (chemical genetic matrix, 2015)
In all, about 5,500 compounds went through this assay and about 2,000 (36%) were called active. Roughly 18% stayed inconclusive and do not appear here. Rule as the data show it: active = normalized growth mostly below about 0.91 (no sharp cut-off); inconclusive = no clear call, values can overlap the other calls; inactive = mostly above about 0.92. Some of the results follow.

Assay: chemical genetic growth profiling, strain panel (AID 1159580);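 also: tested at 20 µM; growth read once vehicle control cultures reached saturation at 30 °C; 1 = growth at the plate median or of vehicle wells; lower values mean less growth of the strain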
Details: S. cerevisiae deletion strains, growth OD
[1] = locus YJL095W, strain BCK1, active compounds read low

Measured: normalized growth

NC(=O)CC[C@H](N)C(=O)O
inactive: locus YHR030C, strain SLT2, active compounds read low 0.98 | locus YHR079C, strain IRE1, active compounds read low 0.977 | [1] 0.965 | locus YJR066W, strain TOR1, active compounds read low 0.941 | locus YLR113W, strain HOG1, active compounds read low 0.976 | locus YNL183C, strain NPR1, active compounds read low 0.954 | locus YOR231W, strain MKK1, active compounds read low 0.98 | locus YPL256C, strain CLN2, active compounds read low 0.972

O=c1oc2ccccc2cc1O
inactive: locus YAL021C, strain ccr4, active compounds read low 0.986 | locus YAL026C, strain drs2, active compounds read low 0.975 | locus YAL030W, strain snc1, active compounds read low 0.993 | locus YBL061C, strain skt5, active compounds read low 0.993 | locus YBR009C, strain hhf1, active compounds read low 1 | locus YBR021W, strain FUR4, active compounds read low 1.03 | locus YBR023C, strain chs3, active compounds read low 0.993 | locus YBR171W, strain sec66, active compounds read low 0.977 | locus YBR229C, strain ROT2, active compounds read low 1.03 | locus YBR231C, strain swc5, active compounds read low 1.01 | locus YBR279W, strain paf1, active compounds read low 0.994 | locus YCL011C, strain gbp2, active compounds read low 1.01 | locus YCL016C, strain dcc1, active compounds read low 0.999 | locus YCL029C, strain bik1, active compounds read low 1.02 | locus YCL061C, strain MRC1, active compounds read low 0.991 | locus YCL069W, strain vba3, active compounds read low 0.968 | locus YCR088W, strain abp1, active compounds read low 0.986 | locus YDL005C, strain med2, active compounds read low 0.986 | locus YDL035C, strain GPR1, active compounds read low 1.06 | locus YDL040C, strain nat1, active compounds read low 0.994 | locus YDL074C, strain BRE1, active compounds read low 1.13 | locus YDL101C, strain DUN1, active compounds read low 1.01 | locus YDL134C, strain PPH21, active compounds read low 1.07 | locus YDL185W, strain tfp1, active compounds read low 0.998 | locus YDL192W, strain arf1, active compounds read low 1.03 | locus YDR001C, strain nth1, active compounds read low 0.984 | locus YDR069C, strain doa4, active compounds read low 0.991 | locus YDR101C, strain arx1, active compounds read low 0.991 | locus YDR137W, strain rgp1, active compounds read low 0.969 | locus YDR159W, strain sac3, active compounds read low 1.03 | locus YDR162C, strain NBP2, active compounds read low 1.04 | locus YDR195W, strain ref2 1.01 | locus YDR297W, strain sur2, active compounds read low 0.989 | locus YDR318W, strain mcm21, active compounds read low 0.995 | locus YDR334W, strain swr1, active compounds read low 0.96 | locus YDR335W, strain msn5, active compounds read low 1 | locus YDR388W, active compounds read low 0.992 | locus YDR392W, strain spt3, active compounds read low 0.983 | locus YDR502C, strain sam2, active compounds read low 0.986 | locus YEL003W, strain gim4, active compounds read low 0.993 | locus YEL037C, strain rad23, active compounds read low 0.979 | locus YEL061C, strain CIN8 (second series), active compounds read low 0.976 | locus YER015W, strain faa2, active compounds read low 1.01 | locus YER016W, strain bim1, active compounds read low 1 | locus YER110C, active compounds read low 0.974 | locus YER111C, strain swi4, active compounds read low 0.988 | locus YER155C, strain BEM2 (second series), active compounds read low 0.989 | locus YER155C, strain BEM2, active compounds read low 1.02 | locus YER167W, strain BCK2, active compounds read low 1.03 | locus YFR010W, strain ubp6, active compounds read low 0.963 | locus YGL078C, strain dbp3, active compounds read low 0.953 | locus YGL086W, strain mad1, active compounds read low 0.994 | locus YGL167C, strain pmr1, active compounds read low 0.99 | locus YGL173C, strain kem1, active compounds read low 0.996 | locus YGL227W, strain vid30, active compounds read low 0.995 | locus YGL240W, strain doc1, active compounds read low 0.984 | locus YGL248W, strain PDE1, active compounds read low 1.04 | locus YGL253W, strain hxk2, active compounds read low 0.994 | locus YGR135W, strain pre9, active compounds read low 0.969 | locus YGR252W, strain gcn5, active compounds read low 0.924 | locus YHR013C, strain ard1, active compounds read low 1.04 | locus YHR027C, strain rpn1, active compounds read low 0.986 | locus YHR079C, strain IRE1 (second series), active compounds read low 0.986 | locus YHR094C, strain hxt1, active compounds read low 0.989 | locus YHR129C, strain ARP1, active compounds read low 1.06 | locus YHR142W, strain chs7, active compounds read low 0.974 | locus YHR200W, strain rpn10, active compounds read low 0.983 | locus YIL066C, strain RNR3, active compounds read low 1.04 | locus YIL073C, strain SPO22, active compounds read low 1.08 | locus YIL125W, strain kgd1, active compounds read low 1 | locus YIR030C, strain dcg1, active compounds read low 1 | locus YJL092W, strain hpr5, active compounds read low 0.987 | locus YJL095W, strain BCK1 (second series), active compounds read low 0.982 | [1] 1.11 | locus YJL115W, strain asf1, active compounds read low 0.98 | locus YJL129C, strain trk1, active compounds read low 0.989 | locus YJL134W, strain LCB3, active compounds read low 1.02 | locus YJL154C, strain vps35, active compounds read low 0.987 | locus YJL164C, strain tpk1, active compounds read low 0.99 | locus YJL166W, strain qcr8, active compounds read low 0.992 | locus YJL168C, strain set2, active compounds read low 0.989 | locus YJL187C, strain SWE1 (second series), active compounds read low 1.03 | locus YJL187C, strain SWE1, active compounds read low 0.996 | locus YKL009W, strain mrt4, active compounds read low 0.937 | locus YKL068W, active compounds read low 0.978 | locus YKL085W, strain MDH1 (second series), active compounds read low 0.99 | locus YKL085W, strain MDH1, active compounds read low 0.99 | locus YKL160W, strain elf1, active compounds read low 1.01 | locus YKL190W, strain CNB1, active compounds read low 1.04 | locus YKR001C, strain vps1, active compounds read low 1.02 | locus YKR026C, strain gcn3, active compounds read low 0.988 | locus YKR091W, strain srl3, active compounds read low 0.994 | locus YLL001W, strain dnm1, active compounds read low 0.985 | locus YLL026W, active compounds read low 1 | locus YLL041C, strain sdh2, active compounds read low 1.01 | locus YLR027C, strain aat2, active compounds read low 1.01 | locus YLR039C, strain RIC1, active compounds read low 1.16 | locus YLR058C, strain SHM2, active compounds read low 1.04 | locus YLR102C, strain apc9, active compounds read low 1.01 | locus YLR221C, strain rsa3, active compounds read low 1 | locus YLR258W, strain gsy2, active compounds read low 0.987 | locus YLR262C, strain YPT6 (second series), active compounds read low 0.898 | locus YLR262C, strain YPT6, active compounds read low 1.07 | locus YLR268W, strain sec22, active compounds read low 0.997 | locus YLR320W, strain mms22, active compounds read low 1 | locus YLR342W, strain FKS1 (second series), active compounds read low 1.04 | locus YLR342W, strain FKS1, active compounds read low 0.985 | locus YLR357W, strain rsc2, active compounds read low 1 | locus YLR370C, strain arc18, active compounds read low 0.983 | locus YLR371W, strain rom2, active compounds read low 1.02 | locus YLR384C, strain iki3, active compounds read low 1 | locus YLR418C, strain cdc73, active compounds read low 1.11 | locus YML016C, strain PPZ1, active compounds read low 1.03 | locus YML032C, strain rad52, active compounds read low 0.995 | locus YML120C, strain ndi1, active compounds read low 0.981 | locus YML124C, strain tub3, active compounds read low 1.01 | locus YMR058W, strain fet3, active compounds read low 0.984 | locus YMR078C, strain ctf18, active compounds read low 0.985 | locus YMR125W, strain sto1, active compounds read low 0.972 | locus YMR129W, active compounds read low 1 | locus YMR205C, strain PFK2, active compounds read low 1.01 | locus YMR223W, strain ubp8, active compounds read low 1 | locus YMR231W, strain pep5, active compounds read low 0.977 | locus YMR307W, strain GAS1, active compounds read low 1.3 | locus YNL067W, strain RPL9B, active compounds read low 1.03 | locus YNL071W, strain lat1, active compounds read low 0.978 | locus YNL128W, strain TEP1, active compounds read low 1.03 | locus YNL209W, strain ssb2, active compounds read low 0.998 | locus YNL233W, strain BNI4, active compounds read low 1.08 | locus YNL248C, strain rpa49, active compounds read low 0.958 | locus YNL250W, strain rad50, active compounds read low 1.01 | locus YNL271C, strain bni1, active compounds read low 0.987 | locus YNL298W, strain CLA4, active compounds read low 0.993 | locus YNL307C, strain MCK1, active compounds read low 1 | locus YNL322C, strain KRE1 (second series), active compounds read low 0.989 | locus YNR049C, strain mso1, active compounds read low 0.998 | locus YNR052C, strain pop2, active compounds read low 0.948 | locus YOL012C, strain htz1 1.2 | locus YOL147C, strain pex11, active compounds read low 1 | locus YOR001W, strain rrp6, active compounds read low 0.985 | locus YOR061W, strain CKA2, active compounds read low 1.02 | locus YOR069W, strain VPS5, active compounds read low 1.02 | locus YOR070C, strain gyp1, active compounds read low 0.997 | locus YOR080W, strain dia2, active compounds read low 0.984 | locus YOR083W, strain WHI5, active compounds read low 0.986 | locus YOR106W, strain vam3, active compounds read low 0.946 | locus YOR136W, strain idh2, active compounds read low 0.985 | locus YOR144C, strain elg1, active compounds read low 0.996 | locus YOR184W, strain ser1, active compounds read low 0.98 | locus YOR265W, strain rbl2, active compounds read low 0.992 | locus YOR270C, strain vph1, active compounds read low 0.87 | locus YOR290C, strain snf2, active compounds read low 0.984 | locus YOR316C, strain cot1, active compounds read low 0.991 | locus YPL051W, strain arl3, active compounds read low 0.997 | locus YPL055C, strain LGE1, active compounds read low 1.13 | locus YPL078C, strain atp4, active compounds read low 0.966 | locus YPL106C, strain sse1, active compounds read low 0.988 | locus YPL240C, strain hsp82, active compounds read low 0.997 | locus YPL241C, strain CIN2, active compounds read low 1.04 | locus YPR119W, strain clb2, active compounds read low 1.01 | locus YPR141C, strain kar3, active compounds read low 1 | locus YPR163C, strain tif3, active compounds read low 1 | locus YPR167C, strain met16, active compounds read low 0.993 | strain wtn01, active compounds read low 0.984
